PubChem BioAssay (EPA / NIEHS)
Results filed as inconclusive are left out. Active and inactive are the calls of the source. The calls were made as follows: active = hit-call score of the fitted dose curve at least 0.9, where 1 is the maximum; inconclusive = response in the unintended direction; inactive = score below 0.9.

Molecular target: Retinoic acid receptor RXR-alpha (Homo sapiens) (UniProt P19793)
Test: ATG_RXRa_TRANS: Attagene TRANS-FACTORIAL HepG2 Assay for human Retinoid X Receptor alpha (RXRa) (AID 2283012)
Method: ATG_TRANS is a cell-based, multiplexed-readout assay that uses HepG2, a human liver cell line, with measurements taken at 24 hours after chemical dosing in a 24-well plate.ATG_RXRa_TRANS is one of 30 assay component(s) measured or calculated from the ATG_TRANS assay. It is designed to make measurements of mRNA induction, a form of inducible reporter, as detected with fluorescence intensity signals by Reverse transcription polymerase chain reaction (RT-PCR) and Capillary electrophoresis technology.Data from the assay component ATG_RXRa_TRANS was analyzed into 1 assay endpoint. This assay endpoint, ATG_RXRa_TRANS, was analyzed in the positive analysis fitting direction relative to DMSO as the negative control and baseline of activity. Using a type of inducible reporter, measures of mRNA for gain-of-signal activity can be used to understand the reporter gene at the transcription factor-level as they relate to the gene RXRA. Furthermore, this assay endpoint can be referred to as a primary readout, because this assay has produced multiple assay endpoints where this one serves a reporter gene function. To generalize the intended target to other relatable targets, this assay endpoint is annotated to the nuclear receptor intended target family, where the subfamily is non-steroidal.
Human liver HepG2 cells are transiently transfected with multiple reporter transcription units (MRTUs) in 6-well plates using FuGene 6 reagent (Roche; 3 ml FuGene/1 mg DNA). The MRTU constructs are regulated by a cis-regulating element (promoter). […] A major difference between the CIS and TRANS system is that in CIS activities of endogenous TFs are measured, whereas the TRANS assay evaluates changes in activities of exogenous, chimeric NR-Gal4 proteins. […] At the end of 24 hour incubation, total RNA was isolated using TriZol reagent (Invitrogen). The isolated RNA is then reverse-transcribed using oligo(dT) primer and Mo-MLV reverse transcriptase (Invitrogen) with DNAse I (Ambion) treatment for 30 min. The one-tenth of the produced cDNA was amplified by PCR using Taq DNA polymerase (Invitrogen) and two reporter sequence-specific primers. The PCR products were fluorescently labeled by primer extension with 6-arboxyfluorescein (6-FAM) 5'-labeled reporter sequence-specific primer (2 min at 95 C, 20 s at 68 C and 10 min at 72 C) and these products were digested with 5U of HpaI (New England Biolabs) for 2h at 37 C. The fragments were purified using Qiaquick PCR columns (Qiagen), analyzed on an ABI 3130xL genetic analyzer (Applied Biosystems) with peak positions identified by using a set of X-rhodamine (ROX)-labeled MapMarker1000 molecular weight standards (BioVentures). The raw capillary electrophoresis data was processed using Attagraph software (Attagene).

Retinoic acid receptor RXR-alpha (Homo sapiens), sequence (P19793 whole entry, looked up): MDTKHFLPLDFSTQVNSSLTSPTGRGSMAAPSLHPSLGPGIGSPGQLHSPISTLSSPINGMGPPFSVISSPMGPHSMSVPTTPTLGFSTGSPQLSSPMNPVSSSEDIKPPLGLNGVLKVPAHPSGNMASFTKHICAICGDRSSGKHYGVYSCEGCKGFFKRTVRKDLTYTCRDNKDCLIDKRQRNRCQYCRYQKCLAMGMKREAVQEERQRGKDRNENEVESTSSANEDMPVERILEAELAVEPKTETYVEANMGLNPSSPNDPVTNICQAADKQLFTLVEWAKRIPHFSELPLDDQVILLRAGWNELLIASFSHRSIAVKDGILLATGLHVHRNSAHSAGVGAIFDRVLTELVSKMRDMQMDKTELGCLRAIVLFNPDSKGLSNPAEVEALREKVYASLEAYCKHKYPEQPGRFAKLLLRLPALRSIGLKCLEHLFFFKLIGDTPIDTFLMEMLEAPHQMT

Row | Structure (SMILES) | outcome | AC50
1 | COc1cc([C@@H]2c3cc4c(cc3[C@@H](O[C@@H]3O[C@@H]5CO[C@@H](C)O[C@H]5[C@H](O)[C@H]3O)[C@H]3COC(=O)[C@H]23)OCO4)cc(OC)c1O | inactive | –
2 | CC1(C)C2=CCCC(C)(C)[C@]23CC[C@H]1C3 | inactive | –
3 | C[C@H]1C[C@@H](O)CC(C)(C)C1 | inactive | –
4 | CCCCCCCCCCCCN1CCCCCC1=O | inactive | –
5 | CCc1cc(Cc2cc(CC)cc(C(C)(C)C)c2O)c(O)c(C(C)(C)C)c1 | inactive | –
6 | CCCCC1CCC(O)CC1 (stereo not given) | inactive | –
7 | OCCOCCN1CCN(C2=Nc3ccccc3Sc3ccccc32)CC1 | inactive | –
8 | O=C(O)CNc1ccccc1 | inactive | –
9 | O=C(Nc1ccc2c(c1)Cc1ccccc1-2)C(F)(F)F | inactive | –
10 | CCCCN(CCCC)C(=O)N(CCCC)CCCC | inactive | –
11 | CCCCCCC(O)CCCCCCCCCCC(=O)O (stereo not given) | inactive | –
12 | CCC(Cl)C(Cl)C(Cl)CC(Cl)C(Cl)C(C)Cl (stereo not given) | inactive | –
13 | CN(C)c1ccncc1 | inactive | –
14 | Cc1ccc(OC(=O)c2ccccc2O)cc1 | inactive | –
15 | O=C1CCCC=CCCCCCCCCCC1 | – | 24.4 µM (active)
16 | CCCCCCC(C)Nc1ccc(Nc2ccccc2)cc1 (stereo not given) | – | 34.4 µM (active)
17 | O=C1NC2NC(=O)NC2N1 (stereo not given) | inactive | –
18 | C=C(C)[C@H]1CC=C(C)C(=O)C1 | inactive | –
19 | COC(C)(C)CCCC(C)CC=O (stereo not given) | inactive | –
20 | c1ccc2cc(Nc3ccc(Nc4ccc5ccccc5c4)cc3)ccc2c1 | inactive | –

Row | Structure (SMILES) | outcome | AC50
21 | N[C@@H](Cc1cc(I)c(Oc2cc(I)c(O)c(I)c2)c(I)c1)C(=O)O | inactive | –
22 | CC1=CC[C@@]23C[C@@H]1C(C)(C)[C@@H]2CC[C@H]3C | inactive | –
23 | CCCCOC(=O)CCCCCCCC(=O)OCCCC | inactive | –
24 | OCCc1ccccc1 | inactive | –
25 | CN(C)CCOc1ccc(/C(=C(/CCCl)c2ccccc2)c2ccccc2)cc1 | inactive | –
26 | Clc1cc(Cl)c(-c2c(Cl)c(Cl)cc(Cl)c2Cl)cc1Cl | inactive | –
27 | CCCCCc1ccco1 | inactive | –
28 | O=C(CS)OCCOC(=O)CS | inactive | –
29 | CC=Cc1ccc(OC)c(OC)c1 | inactive | –
30 | CCOC(=O)C(C#N)=C(c1ccccc1)c1ccccc1 | inactive | –
31 | CC1CC(O)CC(C)(C)C1 (stereo not given) | inactive | –
32 | CCCC(=O)c1ccccc1 | inactive | –
33 | O=C(Nc1ccc([N+](=O)[O-])cc1)Nc1ccc([N+](=O)[O-])cc1 (tested in a mixture with another compound) | inactive | –
34 | CC(C)=CCCC(C)CCOC=O (stereo not given) | inactive | –
35 | C=CCCC(=O)/C=C/C1C(C)=CCCC1(C)C (stereo not given) | inactive | –
36 | NCCNc1cccc2ccccc12 | inactive | –
37 | COC(C)(C)CC(C)=O | inactive | –
38 | CCCN(CCC)S(=O)(=O)c1ccc(C(=O)O)cc1 | inactive | –
39 | O=[N+]([O-])c1ccc(O)cc1C(F)(F)F | inactive | –
40 | Cc1c(OCC(F)(F)F)ccnc1CS(=O)c1nc2ccccc2[nH]1 (stereo not given) | inactive | –
